The text below walks through data of PubChem BioAssay (NCATS).

Values joined by “and” are separate entries in the source; they are usually repeats but may differ in a detail not shown here. Equal values may be shown once. Inconclusive results are not listed. Active and inactive are the calls of the source. Unless noted, calls come from the whole dose curve; as a rule, active = well fitted curve in the direction sought with a large enough effect; inconclusive = small, poorly fitted or top-dose-only effect, or another doubt; inactive = no such curve, though single readings can be large; an effect the other way counts as inactive or inconclusive.

Test [1] can be described thus: Cell Viability - Hek293 (AID 427;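 active = compounds whose dose-response curve shows a full or clear partial loss of cell viability, called from curve shape rather than a numeric limit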;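 note: potency is the fitted concentration of half-maximal effect; cells exposed to compound for 40 hours at 37 °C before reading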). The note with it: qHTS. A digest of the protocol:
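HEK293 cells in complete medium were exposed to compound for 40 hr at 37 °C, then cellular ATP was read by CellTiter-Glo luminescence. Data were normalized to DMSO (basal) and 100 uM tamoxifen (100% inhibition), and AC50 came from Hill fits.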
Background: Quantitative high-throughput screening tests each substance at several concentrations.

Test [2] is described as follows: Cell Viability - N2a (AID 540).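 Note: plate controls were DMSO alone for no effect and tamoxifen control for full effect; nearly all actives have a fitted effect of over 45% in size.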 To be noted: N2a mouse neuroblastoma cell viability; activity change, negative = cytotoxicity: at 92.2 µM (top of the series). In outline:
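Cytotoxicity was scored as loss of cellular ATP in N2a cells, a mouse neuroblastoma line. Compounds are applied in a qHTS concentration series for 40 hr at 37 °C.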

The nature of test [3]: Cell Viability - H-4-II-E (AID 543). Note: % is set by controls: 0 for no effect and ±100 for the full control effect; nearly all actives have a fitted effect of over 35% in size. The note with it: H-4-II-E rat hepatoma viability; series mostly up to 92.2 µM. In outline: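 Cells seeded at 1500 per well and rested 5 hr; compounds added; 40 hr incubation at 37 °C; CellTiter-Glo added, 20 min at room temperature; luminescence read. Hill-equation fits gave AC50.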
Test [4] is described as follows: Cell Viability - Renal Proximal Tubule (AID 545).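 Note: 0% = DMSO only and -100% = 100 µM tamoxifen; nearly all actives have a fitted effect of over 40% in size.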 The note with it: renal proximal tubule cells viability, primary cells of rat origin; activity change, negative = cytotoxicity: at 91.7 µM (top of the series). In outline:
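Luminescent ATP signal (CellTiter-Glo) served as the viability read-out after 40 hr compound exposure of freshly isolated rat proximal tubule cells at 37 °C. Concentration-dependent ATP loss was fitted with the Hill equation to give AC50.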

A short description of test [5]: MultiTox-Fluor Cytotoxicity Assay - LYMP1-002 - Dead Cells (AID 960). Note: nearly all actives have a fitted effect of over 60% in size. Note: potency is the fitted concentration of half-maximal effect. The note with it: LYMP1-002 lymphoblastoid cells, dead-cell protease fluorescence; series mostly up to 46.1 µM. In outline:
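Cells were plated, rested 5 hr, then treated with compound dilution series for 16 hr at 37 C. After adding substrate reagent and 60 min at room temperature, dead-cell protease fluorescence gave concentration-response curves fitted by the Hill equation.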

A short description of test [6]: Cell Viability - LYMP2-004 (AID 966).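 For activity change, negative = cytotoxicity: plate controls were DMSO only for no effect and tetraoctylammonium bromide control for full effect.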 Note: nearly all actives have a fitted effect of over 65% in size. Note: potency is the fitted concentration of half-maximal effect. The note with it: LYMP2-004 lymphoblastoid cell viability, qHTS; series mostly up to 92.2 µM. In outline: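 qHTS cytotoxicity: human lymphoblastoid line, 24 hr compound treatment, 37 C, complete medium. Viability read as cellular ATP via luciferase luminescence; tetraoctylammonium bromide served as positive control.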
The nature of test [7]: Cell Viability - LYMP2-009 (AID 968).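 Note: cells exposed to compound for 24 h at 37 °C; 0% = DMSO alone and the full-kill end = tetraoctylammonium bromide at 92 µM; nearly all actives have a fitted effect of over 55% in size.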 The note with it: LYMP2-009 lymphoblastoid cell viability; series mostly up to 92.2 µM.
Test [8] in a line: Cell Viability - LYMP2-015 (AID 971).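 Note: 0% = DMSO only and full effect = 92 µM tetraoctylammonium bromide; nearly all actives have a fitted effect of over 55% in size.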 To be noted: LYMP2-015 lymphoblastoid cell viability; series mostly up to 92.2 µM. In outline: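 Cells are seeded at 2500 per well and incubated 5 hr at 37 C. Compounds are added across a concentration series for 24 hr at 37 C. CellTiter-Glo is added, and luminescence is read after 30 min at room temperature.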
Test [9] is described as follows: Cell Viability - LYMP2-017 (AID 972). For activity change, negative = cytotoxicity: % is set by controls: 0 for no effect and ±100 for the full control effect.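 Note: cells exposed to compound for 24 hours at 37 °C; nearly all actives have a fitted effect of over 55% in size.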 Note: potency is the fitted concentration of half-maximal effect. The note with it: LYMP2-017 lymphoblastoid cell viability; series mostly up to 92.2 µM. A digest of the protocol: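 Cytotoxicity is scored as a concentration-dependent drop in cellular ATP in a human lymphoblastoid line after 24 hr treatment at 37 C. Values are AC50s from Hill-equation modelling.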
Test [10] in a line: Cell Viability - LYMP2-006 (AID 978). For activity change, negative = cytotoxicity: % is set by controls: 0 for no effect and ±100 for the full control effect.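 Note: cells exposed to compound for 24 hours; nearly all actives have a fitted effect of over 60% in size.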 Note: potency is the fitted concentration of half-maximal effect. The note with it: LYMP2-006 lymphoblastoid cell viability, qHTS; series mostly up to 92.2 µM. A digest of the protocol:
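Cells are seeded at 2500 per well and rested 5 hr at 37 C. Compounds are added across a concentration series for 24 hr at 37 C, after which ATP is quantified by luciferase luminescence.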

Test [11] in a line: Cell Viability - LYMP2-010 (AID 981).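 Note: cells exposed to compound for 24 hours at 37 °C; nearly all actives have a fitted effect of over 55% in size.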 Note: potency is the fitted concentration of half-maximal effect. To be noted: LYMP2-010 lymphoblastoid cell viability, qHTS; series mostly up to 92.2 µM. In outline: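 Steps: seed 2500 LYMP2-010 cells per well; incubate 5 hr at 37 C; add compound; incubate 24 hr at 37 C; add CellTiter-Glo, wait 30 min at room temperature; read luminescence. Concentration-response fitted to Hill equation for AC50.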
Test [12] is described as follows: qHTS assay for small molecule agonists of retinoid X receptor alpha signaling (AID 588544; calls by dose curve). To be noted: HEK293T RXRa-UAS-bla, beta-lactamase reporter, 18 h; 530 nm emission.
Test [13] deals with Retinoic acid receptor RXR-alpha (Homo sapiens) (UniProt P19793). The test is described as above. To be noted: HEK293T RXRa-UAS-bla, beta-lactamase reporter, 18 h; series mostly up to 76.7 µM.
Test [14] has as its target Thyroid hormone receptor beta (Homo sapiens) (UniProt P10828). The test can be described thus: qHTS assay for small molecule agonists of thyroid hormone receptor beta signaling (AID 588545; calls by dose curve;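 note: 0% = DMSO only and 100% = 10 nM T3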). The note with it: TR-UAS-bla GripTite HEK 293, beta-lactamase ratio, agonist mode, 18 h; series mostly up to 76.7 µM. A digest of the protocol:
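Beta-lactamase reporter activity under TR response element control is measured in HEK 293 cells after 18 hrs compound exposure. Signal is ratiometric CCF4 fluorescence, 460/530 nm.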

The nature of test [15]: qHTS assay for small molecule disruptors of the mitochondrial membrane potential - 1 hr assay (AID 651754; calls by dose curve; note: nearly all actives have a fitted effect of over 35% in size; note: potency is the fitted concentration of half-maximal effect). The note with it: series mostly up to 92.2 µM. In outline:
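Loss of mitochondrial potential shifts the cationic dye from red mitochondrial aggregates to green cytoplasmic monomers. Cells (HepG2) are treated with compound for 1 hr before a 30 min dye incubation at 37C.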

Test [16] can be described thus: qHTS assay for small molecule disruptors of the mitochondrial membrane potential - 5 hr assay (AID 651755; calls by dose curve; note: nearly all actives have a fitted effect of over 40% in size; note: potency is the fitted concentration of half-maximal effect). To be noted: JC-1-type ratio dye; series mostly up to 92.2 µM. In outline: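 Seed HepG2 overnight, add compound, incubate 5 hr at 37C and 5% CO2, stain 30 min with Mito-MPS, then measure monomer (490/535 nm) and aggregate (540/590 nm) fluorescence.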
Test [17] is described as follows: qHTS assay for small molecule agonists of the antioxidant response element (ARE) signaling pathway measured by Nrf2-dependant transcriptional activity (AID 720636; active = well fitted curve in the direction sought with a large enough effect in the repeat runs; an effect the other way counts as inactive or inconclusive;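 note: HepG2 cells with an ARE-driven luciferase reporter; % of control where 0% means no effect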). To be noted: ARE-luc HepG2, Nrf2 luciferase reporter, 16 h; series mostly up to 92.4 µM. In outline:
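Nrf2-dependent transcription is measured in ARE-luc HepG2 cells: compound is applied for 16 hr at 37 C after a 6 hr attachment period, and luciferase activity is quantified by luminescence using ONE-Glo.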

In test [18] the target is Nuclear receptor subfamily 1 group I member 2 (Rattus norvegicus) (UniProt Q9R1A7). The test can be described thus: qHTS assay for small molecule activators of the rat pregnane X receptor (rPXR) signaling pathway (AID 651751; call rule not given here; note: 0% is about no effect). To be noted: rPXR reporter cells, luciferase (One-Glo), 24 h.
A short description of test [19]: Cell Viability - LYMP2-005 (AID 967).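 Note: cells exposed to compound for 24 h at 37 °C; plate controls were DMSO only for no effect and 92 µM tetraoctylammonium bromide control for full effect.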 To be noted: LYMP2-005 lymphoblastoid cell viability; series mostly up to 92.2 µM. A digest of the protocol:
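Acute cytotoxicity is scored as a concentration-dependent drop in intracellular ATP in human lymphoblastoid LYMP2-005 cells after 24 h compound treatment. ATP is quantified by luciferase luminescence, and AC50 is derived by Hill-equation modelling.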

The nature of test [20]: Cell Viability - SH-SY5Y (AID 544).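 For viability change, negative = cytotoxic: 0% = DMSO alone and -100% = 100 µM tamoxifen.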 Note: nearly all actives have a fitted effect of over 55% in size. Note: potency is the fitted concentration of half-maximal effect. The note with it: SH-SY5Y neuroblastoma cell viability; viability change, negative = cytotoxic: at 92.2 µM (top of the series). A digest of the protocol:
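Cells were plated at 1500 per well and allowed 5 hr at 37 °C. Compounds were added across a concentration range and incubated 40 hr at 37 °C. CellTiter-Glo was added for 20 min at room temperature before luminescence reading.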

Sequence of Thyroid hormone receptor beta (Homo sapiens) (P10828 whole entry, looked up): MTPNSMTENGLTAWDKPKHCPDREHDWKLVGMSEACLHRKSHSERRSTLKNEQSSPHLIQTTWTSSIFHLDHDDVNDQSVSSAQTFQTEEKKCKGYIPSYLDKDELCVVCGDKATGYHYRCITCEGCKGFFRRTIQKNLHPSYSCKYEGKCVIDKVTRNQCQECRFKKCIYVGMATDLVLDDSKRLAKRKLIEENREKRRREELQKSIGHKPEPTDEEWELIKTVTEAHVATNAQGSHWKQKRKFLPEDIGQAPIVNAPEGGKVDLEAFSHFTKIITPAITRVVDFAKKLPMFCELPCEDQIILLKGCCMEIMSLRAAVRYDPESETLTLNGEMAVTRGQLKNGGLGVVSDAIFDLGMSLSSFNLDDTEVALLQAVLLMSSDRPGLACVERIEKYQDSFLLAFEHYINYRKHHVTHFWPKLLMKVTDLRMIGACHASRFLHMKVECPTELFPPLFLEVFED
Sequence of Retinoic acid receptor RXR-alpha (Homo sapiens) (P19793 whole entry, looked up): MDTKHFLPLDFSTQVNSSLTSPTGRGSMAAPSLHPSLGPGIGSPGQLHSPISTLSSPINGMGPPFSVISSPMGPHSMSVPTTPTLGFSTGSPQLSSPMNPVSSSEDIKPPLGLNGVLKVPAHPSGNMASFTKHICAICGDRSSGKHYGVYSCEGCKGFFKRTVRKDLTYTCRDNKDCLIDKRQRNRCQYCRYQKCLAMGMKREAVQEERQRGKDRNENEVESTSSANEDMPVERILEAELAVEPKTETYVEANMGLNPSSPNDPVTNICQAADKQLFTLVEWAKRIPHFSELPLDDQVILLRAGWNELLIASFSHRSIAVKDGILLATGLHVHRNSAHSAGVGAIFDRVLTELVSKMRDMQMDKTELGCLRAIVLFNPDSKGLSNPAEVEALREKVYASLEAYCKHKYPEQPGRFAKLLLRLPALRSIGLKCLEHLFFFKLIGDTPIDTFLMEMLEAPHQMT
Sequence of Nuclear receptor subfamily 1 group I member 2 (Rattus norvegicus) (Q9R1A7 whole entry, looked up): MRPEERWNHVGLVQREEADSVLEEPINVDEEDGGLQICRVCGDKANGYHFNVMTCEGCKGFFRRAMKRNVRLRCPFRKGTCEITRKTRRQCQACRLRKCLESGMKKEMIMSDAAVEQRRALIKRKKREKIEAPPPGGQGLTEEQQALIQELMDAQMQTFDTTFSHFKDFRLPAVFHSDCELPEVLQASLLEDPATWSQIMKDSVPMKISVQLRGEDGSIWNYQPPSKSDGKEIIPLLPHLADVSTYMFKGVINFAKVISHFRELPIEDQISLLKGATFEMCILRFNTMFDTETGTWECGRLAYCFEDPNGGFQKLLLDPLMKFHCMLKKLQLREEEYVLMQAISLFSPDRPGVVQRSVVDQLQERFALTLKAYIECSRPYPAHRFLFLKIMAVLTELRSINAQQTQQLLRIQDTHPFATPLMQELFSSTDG

Turning to `O=C(Cl)c1ccc([N+](=O)[O-])cc1`, the Potency in test [1] is > 92 µM (inactive). Also, in [2], the activity change, negative = cytotoxicity is 7.26% (inactive). Besides, the Potency result in test [3], in test [4], in test [5], in [6], in test [7] and in test [8] was “inactive” throughout. In addition, the Potency result in test [9], in [10], in test [11], in [13], in [14] and in test [15] was “inactive” each time. Also, the Potency entry in test [16] and in [17] was “inactive” in each case. Also, the values for the max response in test [12] and in test [18] were -12.7% and -6.29% (inactive), respectively.
With `Clc1nc2ccccc2nc1Cl`, the Potency in test [1] was > 92 µM (inactive). Further, the activity change, negative = cytotoxicity in test [2] is -7.43% (inactive). For the same compound, the Potency result in test [3], in test [4], in [5], in [6], in [19] and in [10] was “inactive” in each case. Also, the Potency result in test [14], in test [15] and in [16] was “inactive” each time.
As for `Nc1ccccc1O`, the Potency in test [1] is > 92 µM (inactive); in test [15] it was 15 µM (active); in test [16], 23.7 µM (active). The Potency result in test [3], in [4], in test [5], in test [7], in test [9] and in test [10] was “inactive” each time. Further, the Potency result in test [13], in test [14] and in test [17] was “inactive” throughout. Further, the max response in test [12] stood at 23.5%.
`NC(=O)Nc1nc2ccccc2[nH]1`: the Potency in test [1] is > 92 µM (inactive). Besides, the activity change, negative = cytotoxicity in [2] is -4.08% (inactive). The Potency result in test [3], in test [20], in test [4], in [6], in test [19] and in test [7] was “inactive” each time. In addition, the Potency result in [8], in test [9], in [10], in test [11], in test [13] and in test [15] was “inactive” each time. Moreover, the Potency result in test [16] and in test [17] was “inactive” in each case. Further, the results for the max response in [12] and in [18] were -1.01% and -2.46% (inactive), respectively.
Regarding `C=CC(C)(O)CCCC(C)CCCC(C)CCCC(C)C` (configuration not stated), in [1], the Potency was > 92 µM (inactive). Moreover, the activity change, negative = cytotoxicity in test [2] was -17.1% (inactive). The Potency result in [3], in [20], in test [4], in test [5], in [6] and in [7] was “inactive” each time. In addition, the Potency result in [8], in test [9], in [10], in test [11], in test [13] and in [14] was “inactive” throughout. Besides, in test [17], the Potency entry was “inactive”. Also, the max response in test [12] is -17.1%; in test [18], 4.48% (inactive).
As to `C/C=C1/C(=O)C[C@H]2[C@@H]3CCC4=CC(=O)CC[C@]4(C)[C@H]3CC[C@]12C`, the Potency in test [20] is 25.1 µM (active); in test [5], 31.6 µM (active); in test [9], 50.1 µM (active); in test [10], 50.1 µM (active); in test [11], 39.8 µM (active). Also, the Potency result in test [6], in test [19], in test [14], in test [15] and in test [16] was “inactive” in each case.
Regarding `C=Cc1cccc(C)c1`, in test [1], the Potency was > 92 µM (inactive). Also, the activity change, negative = cytotoxicity in test [2] is -2.59% (inactive). For the same compound, the Potency result in [3], in test [20], in test [4], in test [5], in test [6] and in [19] was “inactive” throughout. Moreover, the Potency entry in test [7], in [8], in [9], in [10], in test [11] and in [13] was “inactive” in each case. Moreover, the Potency result in test [14], in test [15], in test [16] and in test [17] was “inactive” throughout. Moreover, the max response was -15.6% in [12] and 3.54% (inactive) in [18].
As for `CCCCOC(=O)COc1ccc(Cl)cc1Cl`, the Potency in test [1] was > 92 µM (inactive). In addition, the activity change, negative = cytotoxicity in [2] was 7.15% (inactive). Moreover, the Potency entry in [3], in [20], in test [4], in test [5], in [6] and in test [19] was “inactive” each time. In addition, the Potency entry in test [7], in [8], in test [9], in test [10], in [11] and in test [13] was “inactive” each time. Moreover, the Potency entry in test [14], in test [15], in [16] and in test [17] was “inactive” each time. In addition, the max response was 4.2% and -8.56% in test [12]; -2.3% (inactive) and -1.06% (inactive) in test [18].
With `Oc1ccc(O)c2c(O)cccc12`, the activity change, negative = cytotoxicity in test [2] was -30.1% (inactive). Further, the Potency result in test [4], in test [5], in test [13] and in test [14] was “inactive” each time. Further, the Potency in test [6] is 50.1 µM (active); in test [9], 50.1 µM (active); in test [15], 23.7 µM (active). Further, the max response in test [12] was -16.7%; in [18], 1.1% (inactive).
